Reference: the supplement of paper PMC9942566
Where a name gives a salt, the structure may show the parent alone. ± gives the standard deviation of the averaged measurements.

Each molecule was assayed on Serratia marcescens K904 PosmB-luxCDABE reporter (pMQ747) (assay: PosmB-lux reporter fold induction (RLU/OD600 relative to no-compound control), highest over Biolog concentrations; higher = stronger Rcs reporter activation). Conditions: wild type K904; 4 h.
Procedure: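 Serratia marcescens K904 (wild type) or its isogenic ΔrcsB mutant, carrying the Rcs-dependent PosmB-luxCDABE reporter plasmid pMQ747, was grown in LB at OD600 0.1 in Biolog Phenotype MicroArray plates PM11-20 for 4 h at 30-32°C. Each compound is present at 3-4 proprietary concentrations (not stated); per the Fig. S1 legend the value given is the highest fold over those wells. Three independent trials.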

| SMILES | PosmB-lux reporter fold induction |
| --- | --- |
| CN[C@@H]1[C@@H](O[C@H]2O[C@H](CO)[C@@H](N)[C@H](O)[C@H]2O)OC2C[C@@H](N)[C@@H](O[C@H]3[C@H](O)[C@@H](O)[C@H](N)C[C@@H]3N)OC2[C@@H]1O (stereo not given in full) [apramycin] (Biolog plate: PM20, well positions: A5-8) | 1.85 ± 0.71 |
| O=c1c(O)c(-c2cc(O)c(O)c(O)c2)oc2cc(O)cc(O)c12 [myricetin] (Biolog plate: PM18, well positions: G9-12) | 1.05 ± 0.13 |
| Oc1c(Cl)cc(Cl)c(Cl)c1Cc1c(O)c(Cl)cc(Cl)c1Cl [hexa-chlorophene] (Biolog plate: PM20, well positions: E9-12) | 1.62 ± 0.6 |
| Cc1ncc([N+](=O)[O-])n1CC(O)CCl (stereo not given) [ornidazole] (Biolog plate: PM20, well positions: C9-12) | 1.61 ± 0.055 |
| Nc1ncn([C@@H]2O[C@H](CO)[C@@H](O)[C@H]2O)c(=O)n1 [5-azacytidine] (Biolog plate: PM16, well positions: E5-8) | 1.15 ± 0.41 |
| CN(C)c1ccc(C(=C2C=CC(=[N+](C)C)C=C2)c2ccc(N(C)C)cc2)cc1 [crystal violet] (Biolog plate: PM20, well positions: E1-4) | 0.912 ± 0.13 |
| CCCCC(CC)CNC(=N)NC(=N)NCCCCCCNC(=N)NC(=N)NCC(CC)CCCC (stereo not given) [Alexidine] (Biolog plate: PM15, well positions: E1-4) | 2.48 ± 0.99 |
| O=C(N[C@H](CO)[C@H](O)c1ccc([N+](=O)[O-])cc1)C(Cl)Cl [Chloramphenicol] (Biolog plate: PM11, well positions: F1-4) | 1.4 ± 0.62 |
| NC(CO)C(=O)NNCc1ccc(O)c(O)c1O (stereo not given) [Benserazide] (Biolog plate: PM20, well positions: A9-12) | 1.16 ± 0.17 |
| NC(=O)c1cc[n+](CC2=C(C(=O)[O-])N3C(=O)[C@@H](NC(=O)[C@@H](c4ccccc4)S(=O)(=O)O)[C@H]3SC2)cc1 [cefsulodin] (Biolog plate: PM17, well positions: H1-4) | 18.5 ± 17 |
| O=C(N[C@H](CO)[C@H](O)c1ccc([N+](=O)[O-])cc1)C(Cl)Cl [Chloramphenicol] (Biolog plate: PM14, well positions: F1-4) | 2.41 ± 1.1 |
| N=C(N)N [Guanidine hydrochloride] (Biolog plate: PM15, well positions: A5-8) | 1.84 ± 0.099 |
| [Cl][Cu][Cl] [Cupric chloride] (Biolog plate: PM13, well positions: H1-4) | 1.13 ± 0.12 |
| COc1cc(Cc2cnc(N)nc2N)cc(OC)c1OC [trimethoprim] (Biolog plate: PM16, well positions: B9-12) | 1.93 ± 0.91 |
| O=C(O)c1ccccc1S [Thiosalicylic acid] (Biolog plate: PM17, well positions: A9-12) | 1.12 ± 0.27 |
| C[n+]1cc2c3c(ccc2c2ccc4cc5c(cc4c21)OCO5)OCO3 [Sanguinarine] (Biolog plate: PM14, well positions: A9-12) | 1.83 ± 0.71 |
| CC(=O)OCC1=C(C(=O)O)N2C(=O)[C@@H](NC(=O)Cc3cccs3)[C@H]2SC1 [Cephalothin] (Biolog plate: PM11, well positions: H1-4) | 1.36 ± 0.043 |
| CN(C)[C@@H]1C(O)=C(C(N)=O)C(=O)[C@@]2(O)C(O)=C3C(=O)c4c(O)ccc(Cl)c4[C@@](C)(O)[C@H]3C[C@@H]12 [Chlortetracycline] (Biolog plate: PM11, well positions: A5-8) | 1.48 ± 0.4 |
| N=C(NCCCCCCNC(=N)NC(=N)Nc1ccc(Cl)cc1)NC(=N)Nc1ccc(Cl)cc1 [chlorhexidine] (Biolog plate: PM19, well positions: C1-4) | 1.21 ± 0.081 |
| O=C1CN(/N=C/c2ccc([N+](=O)[O-])o2)C(=O)N1 [Nitrofurantoin] (Biolog plate: PM14, well positions: E5-8) | 2.33 ± 0.28 |

| SMILES | PosmB-lux reporter fold induction |
| --- | --- |
| CN1CCN(CCCN2c3ccccc3Sc3ccc(C(F)(F)F)cc32)CC1 [Trifluoperazine] (Biolog plate: PM13, well positions: G9-12) | 1.34 ± 0.17 |
| CCCCCCCC[N+](C)(CCCCCCCC)CCCCCCCC [methyltrioctyl-ammonium chloride] (Biolog plate: PM19, well positions: B1-4) | 1.17 ± 0.32 |
| CC(Oc1ccccc1)C(=O)N[C@@H]1C(=O)N2[C@@H]1SC(C)(C)[C@@H]2C(=O)O (stereo not given in full) [phenethicillin] (Biolog plate: PM19, well positions: F1-4) | 86 ± 19 |
| Nc1ccc(S(=O)(=O)Nc2ncccn2)cc1 [Sulfadiazine] (Biolog plate: PM12, well positions: E5-8) | 2.21 ± 0.27 |
| NCC(=O)NO [glycine hydroxamate] (Biolog plate: PM16, well positions: H1-4) | 2.05 ± 0.2 |
| Nc1ccc(S(N)(=O)=O)cc1 [sulfanilamide] (Biolog plate: PM16, well positions: B5-8) | 0.986 ± 0.29 |
| CCS(=O)(=O)CCn1c([N+](=O)[O-])cnc1C [tinidazole] (Biolog plate: PM18, well positions: F5-8) | 1.53 ± 0.081 |
| NC(CO)C(=O)NO (racemic) [D,L-Serine hydroxamate] (Biolog plate: PM12, well positions: C9-12) | 3.63 ± 0.5 |
| NC(=O)NO [Hydroxyurea] (Biolog plate: PM15, well positions: H5-8) | 13.1 ± 1.9 |
| CO[C@H]1C[C@H](O[C@H]2[C@H](C)[C@@H](O[C@@H]3O[C@H](C)C[C@H](N(C)C)[C@H]3O)[C@@H](C)C[C@@]3(CO3)C(=O)[C@H](C)[C@@H](O)[C@@H](C)[C@@H](C)OC(=O)[C@@H]2C)O[C@@H](C)[C@@H]1O [Oleandomycin] (Biolog plate: PM15, well positions: F5-8) | 3.29 ± 1.7 |
| Cc1onc(-c2ccccc2Cl)c1C(=O)N[C@@H]1C(=O)N2[C@@H]1SC(C)(C)[C@@H]2C(=O)O [Cloxacillin] (Biolog plate: PM11, well positions: B5-8) | 2.22 ± 0.62 |
| C1COCCOCCOCCOCCOCCO1 [18-crown-6 ether] (Biolog plate: PM20, well positions: D9-12) | 2.22 ± 0.31 |
| COc1ccc(CO)cc1OC [3,4-Dimethoxy-benzyl alcohol] (Biolog plate: PM15, well positions: F1-4) | 2.75 ± 1.1 |
| CC1(C)S[C@@H]2[C@H](NC(=O)[C@H](NC(=O)N3CCNC3=O)c3ccccc3)C(=O)N2[C@H]1C(=O)O [Azlocillin] (Biolog plate: PM13, well positions: B1-4) | 1.96 ± 0.43 |
| O=C([O-])c1ccccc1O.[Na+] [sodium salicylate (NSAID)] (Biolog plate: PM17, well positions: B1-4) | 5.52 ± 2 |
| CCn1cc(C(=O)O)c(=O)c2ccc(C)nc21 [Nalidixic Acid] (Biolog plate: PM11, well positions: E9-12) | 3.44 ± 0.51 |
| CC1=CC(=O)c2ccccc2C1=O [Menadione] (Biolog plate: PM15, well positions: G9-12) | 3.74 ± 0.73 |
| CCOc1ccc2ccccc2c1C(=O)N[C@@H]1C(=O)N2[C@@H]1SC(C)(C)[C@@H]2C(=O)O [Nafcillin] (Biolog plate: PM11, well positions: D9-12) | 2.29 ± 0.21 |
| Cc1onc(-c2ccccc2)c1C(=O)N[C@@H]1C(=O)N2[C@@H]1SC(C)(C)[C@@H]2C(=O)O [Oxacillin] (Biolog plate: PM12, well positions: B1-4) | 2.16 ± 0.46 |
| CS(=O)(=O)c1ccc([C@@H](O)[C@@H](CO)NC(=O)C(Cl)Cl)cc1 [thiamphenicol] (Biolog plate: PM18, well positions: A9-12) | 0.659 ± 0.017 |
